# Data from PubChem BioAssay (NCI).
# The panel holds about 83,000 compounds, 20% with a hit somewhere; the sample as a whole holds those more often.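 Assay: single dose, 48 h. Readout: percent growth (0 = no net growth; negative = cell death). Active: <10.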 Calls of active or inactive are those of the source.
# Tested on: NCI-H460 lung
# Assay: NCI-60 one-dose screen, 48 h (100 = growth as untreated, 0 = no growth, -100 = all killed)
# Conditions: 10 µM unless noted
row,Structure (SMILES),growth
1,O=C(/C=C/c1ccc2ccccc2c1)Nc1ncc(Cc2ccccc2)s1,30.8% (inactive)
2,O=C1c2cc3c(cc2-c2c1c1ccc(F)cc1c(=O)n2CCCN1CCOCC1)OCO3,14.1% (inactive)
3,C=C1CC[C@@H](C(=O)OC)Cc2nc(C)ccc21,106% (inactive)
4,CCN1CCN(C(=O)[C@]23CCC(C)(C)C[C@@H]2C2=CC[C@@H]4[C@@]5(C)C/C(=C/c6cccnc6)C(=O)C(C)(C)[C@@H]5CC[C@@]4(C)[C@]2(C)CC3)CC1,12.1% (inactive)
5,Nc1c(C(=O)Nc2cccc3ccccc23)sc2nc3c(cc12)CCCC3,16.4% (inactive)
6,CC(C)(C)c1cc(-n2c(-c3ccc(Cl)cc3)nc3cc(C(=O)Nc4ccc(Cl)cc4)ccc32)n[nH]1,39.6% (inactive)
7,Fc1ccc(Nc2nnc(-c3ccc(Cl)cc3)o2)cc1,105% (inactive)
8,O=C1/C(=C\c2ccc(Br)o2)SC(=S)N1CCc1ccc(O)cc1,107% (inactive)
9,CC(=O)c1c(C)[nH]c(-c2nc3ccc(N4CCN(C)CC4)cc3[nH]2)c1-c1ccc2c(c1)OCCO2,62.7% (inactive)
10,COc1ccc2[nH]c(-c3ccc(Cl)cc3)cc(=O)c2c1,100% (inactive)
11,CCC1C(=O)COC1=O (stereo not drawn),105% (inactive)
12,COc1ccc(O)c(-c2cc(-c3ccc(Cl)cc3)c(C#N)c(=O)[nH]2)c1,69.3% (inactive)
13,C=C(C)[C@@H]1CC[C@]2(C)[C@H](CC[C@@H]3[C@H]4[C@H]5OC[C@@]4(CCC5(C)C)CC[C@]32C)[C@@]1(C)CCCN,-28.6% (active)
14,CN1CCN(CCOc2ccc(-c3cnc4c(-c5cccc(F)c5)cnn4c3)cc2)CC1,1.99% (active)
15,Cc1cc(N(CCNc2ccnc3cc(Cl)ccc23)Cc2ccco2)nc(Cl)n1,-59.8% (active)
16,COc1ccc(CCN2C(=O)C(C)(C)SC2=S)cc1OC,105% (inactive)
17,Cc1cc2nc3c4cc(O)ccc4n(CCN(C)C)c3nc2cc1C,3.73% (active)
18,CCCCC(=O)OC1CCCCC1C (stereo not drawn),104% (inactive)
19,COc1ccc2c(c1)c(-c1nc(-c3c[nH]c4ncccc34)cs1)cn2CCCN1CCCCC1,5.78% (active)

row,Structure (SMILES),growth
1,CC(=O)c1c(C)[nH]c(-c2nc3ccc(N4CCN(C)CC4)cc3[nH]2)c1-c1ccc(OCC2CCOCC2)cc1,49.6% (inactive)
2,Cc1nc([P+](c2ccccc2)(c2ccccc2)c2ccccc2)c(Sc2sc(-c3ccccc3)nc2[P+](c2ccccc2)(c2ccccc2)c2ccccc2)o1,3.38% (active)
3,NNC(=O)c1nc2ccccc2[nH]1,108% (inactive)
4,O=P(O)(c1ccccc1)c1ccccc1I,97.2% (inactive)
5,COc1ccc(OC)c(-c2c(C#N)c(-c3ccco3)nc3c2c(-c2ccccc2)nn3-c2ccccc2)c1,101% (inactive)
6,CNC(=O)c1cc(Oc2ccc3nc(NC(=O)Nc4ccc(Cl)cc4)sc3c2)ccn1,64.4% (inactive)
7,Clc1cc(Cl)cc(Nc2ccc3c(OCCCN4CCOCC4)cccc3n2)c1,13.1% (inactive)
8,N#CC1=C(N)Oc2c(c(N)nn2-c2ccccc2)C1c1ccc(Cl)cc1Cl (stereo not drawn),106% (inactive)
9,CC(C)(C)c1ccc(OCCCCCCCN2CCNCC2)cc1,-14.9% (active)
10,Cc1cc(Cl)nc(N(CCCNc2ccnc3cc(Cl)ccc23)Cc2ccco2)n1,16.7% (inactive)
11,CC1(C)NCCC[C@]2(C)[C@H]3CC[C@@H]4[C@H]5[C@H](C(=O)/C=C/c6ccccn6)CC[C@]5(CO)CC[C@@]4(C)[C@]3(C)CC[C@@H]12,25.1% (inactive)
12,NCCNc1nc(-c2ccccc2)nc2nc(-c3ccccc3)oc12,98.4% (inactive)
13,COc1cnc2c(c1)C(=O)c1c-2n(CCCNC(C)C)c(=O)c2cc([N+](=O)[O-])ccc12,-74.1% (active)
14,COc1cnc2c(c1)C(=O)c1c-2n(CCCNC2=NCCS2)c(=O)c2cc([N+](=O)[O-])ccc12,-81.9% (active)
15,CCC(c1ccc(OC)cc1)C(CC)c1ccc(O)c(CN2CCCCC2)c1 (stereo not drawn),77.1% (inactive)
16,COc1cc2nc(Cl)nc(Nc3cccc(C(=O)/C=C/c4ccccc4)c3)c2cc1OC,89% (inactive)
17,CC1(C)C(=O)/C(=C\c2ccco2)C[C@]2(C)[C@H]3CC[C@@H]4[C@@H](C(=O)/C=C/c5ccco5)CC[C@@]4(C)[C@]3(C)CC[C@@H]12,98.7% (inactive)
18,CCCC1CCCCN1C(=O)OCC(C)C (stereo not drawn),107% (inactive)
19,Cc1ccc(-c2nn(Cc3cn(-c4cc(C)nc5ccccc45)nn3)c3ncnc(N)c23)cc1,68.4% (inactive)
